Pf growth 48h – inhibits P. falciparum growth in the first generation, 48 h | P. falciparum luciferase growth in erythrocytes, 48 h | Potency, µM (series often up to 28.7 µM), without a hit: at the top dose activity change, negative = inhibition, actives largely listed as inhibitors | 5.9% of 310,000 active
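A one-generation exposure of luciferase-tagged malaria parasites in RPMI 1640/Albumax erythrocyte culture, 37 C and 5% CO2. Inhibition is inferred from decreased luminescence after adding detection reagent.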
HCV inh – inhibitors of hepatitis C virus infection | AID 651820 | Potency, µM (top dose mostly 41.8 µM), for inactives: at the highest dose activity change, negative = inhibition, actives largely listed as inhibitors | Huh7.5.1 HCVcc-Cre infection, luciferase reporter, 44 h | 3.4% of 340,000 active
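Cells seeded at 1,000/well and cultured 4 h, then compounds added followed by HCVcc-Cre virus (~0.5 moi). After 44 h further culture, luciferase substrate was added, plates held 15 min at room temperature, and luminescence read for 15 sec.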
AmpC inh no detg – inhibitors of E. coli AmpC beta-lactamase without detergent; P00811; AmpC nitrocefin hydrolysis, absorbance 480 nm, 0.0001% Triton; Potency, µM (titrated, usually from 57.1 µM), for the others: at the highest dose activity change, negative = inhibition, most hits filed as inhibitors; 0.52% of 330,000 active; AID 485341;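 note: plate controls were no compound for no effect and no enzyme for full effect; nearly all actives have a fitted effect of over 20% in size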
Target sequence (P00811 whole entry, looked up): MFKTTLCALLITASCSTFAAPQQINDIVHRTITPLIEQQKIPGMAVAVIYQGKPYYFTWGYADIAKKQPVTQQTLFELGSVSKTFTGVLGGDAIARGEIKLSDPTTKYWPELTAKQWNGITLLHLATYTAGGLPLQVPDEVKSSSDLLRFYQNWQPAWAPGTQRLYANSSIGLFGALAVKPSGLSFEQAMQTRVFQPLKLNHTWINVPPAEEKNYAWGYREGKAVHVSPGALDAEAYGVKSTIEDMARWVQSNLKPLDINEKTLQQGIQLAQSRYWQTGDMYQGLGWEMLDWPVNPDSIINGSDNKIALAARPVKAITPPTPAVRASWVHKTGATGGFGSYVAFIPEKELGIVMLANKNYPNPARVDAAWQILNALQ
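20 mM phosphate pH 7.0 + 0.01% (detergent screen) or 0.0001% Triton X-100; 5.3 nM AmpC reagent; cpd preinc 15 min RT; nitrocefin (800 uM stock) to start; A480 q20 s × 4 min; Activity was normalised to no-enzyme and no-compound control wells.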
AmpC inh detg – AmpC beta-lactamase inhibition with detergent present; 0.041% of 370,000 active; P00811; Potency, µM (top dose mostly 114 µM), inactives show at the top dose activity change, negative = inhibition, most hits filed as inhibitors; AmpC hydrolysis of nitrocefin, absorbance 480 nm, 0.01% Triton; AID 485294;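 note: 0% = no-compound wells and -100% = no-enzyme wells; nearly all actives have a fitted effect of over 25% in size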
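20 mM phosphate pH 7.0 + 0.01% (detergent screen) or 0.0001% Triton X-100; 5.3 nM AmpC reagent; cpd preinc 15 min RT; nitrocefin (800 uM stock) to start; A480 q20 s × 4 min; Activity was normalised to no-enzyme and no-compound control wells.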
Pf growth 96h – inhibits malaria parasite growth, 96 h. P. falciparum luciferase reporter growth, 96 h. Potency, µM (doses to about 28.7 µM), for the others: at the top dose activity change, negative = inhibition, hits mostly inhibitors. 6.9% of 320,000 active. AID 504834
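P. falciparum expressing integrated firefly luciferase, in erythrocytes at 2% hematocrit, 0.05% parasitemia, incubated with compounds 96 h at 37 C, 5% CO2. Growth inhibition read as loss of luminescence; two-generation exposure targets delayed-death apicoplast inhibitors.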
AMA1-RON2 inh – disrupts binding of P. falciparum AMA1 to RON2 | Potency, µM (top dose mostly 58.2 µM), inactives show top-dose activity change, negative = inhibition, hits mostly inhibitors | AlphaScreen AMA1-biotinylated RON2 peptide binding | 0.2% of 360,000 active;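 note: 0% = vehicle wells and -100% = peptide control; nearly all actives have a fitted effect of over 45% in size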
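AMA1 (3D7) with his tag at 25 nM final met compounds first, then biotinylated RON2 peptide at 25 nM; detection used donor plus acceptor beads, 10 µg/mL apiece, read by AlphaScreen after 30 min at room temperature.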
Active calls of the source: *. Sampled rows, rich in hits. Any-hit rate of the full collection: about 11%. Calls come from the whole dose curve; as a rule, active = well fitted curve in the direction sought with a large enough effect; inconclusive = small, poorly fitted or top-dose-only effect, or another doubt; inactive = no such curve, though single readings can be large; an effect the other way counts as inactive or inconclusive. Unless noted, % is set by controls: 0 for no effect and ±100 for the full control effect; potency is the fitted concentration of half-maximal effect.

`Cc1ccc(OCCCn2ccnc2)c([N+](=O)[O-])c1` gave Pf growth 48h -6.5%, HCV inh 19.0%, AmpC inh no detg -30.9%, AmpC inh detg -4.4%, Pf growth 96h 6.57µM* and AMA1-RON2 inh inconclusive.
`COc1ccc2c(c1OC)C(=O)N1N=C(c3ccc(O)cc3)CC21` (stereo unspecified) gave Pf growth 48h 1.31µM*, HCV inh 9.0%, AmpC inh no detg -8.7%, AmpC inh detg -8.5%, Pf growth 96h 33.0% and AMA1-RON2 inh -3.1%.
Screening CCOc1ccc(N(CC(=O)Nc2ccc(OC)cc2)S(=O)(=O)c2ccc(Cl)cc2)cc1 returned AmpC inh detg 8.9%.
Screening CC(C)OCCCn1c(=N)c(C(N)=S)cc2c(=O)n3ccccc3nc21 returned HCV inh inconclusive, AmpC inh no detg 2.7%, AmpC inh detg inconclusive, Pf growth 96h 13.1µM* and AMA1-RON2 inh 10.8%.
Screening COC(=O)[C@@]1(Cc2ccc(OC)cc2)[C@H]2c3cc(C(=O)N(C)C)n(Cc4c(CO)[nH]cc(C)c4=O)c3C[C@H]2CN1C(=O)c1ccccc1 returned HCV inh 13.8% and AMA1-RON2 inh -8.3%.
`COc1ccc(C(=O)Nc2cc(Cl)ccc2N2CCOCC2)cc1S(=O)(=O)N1CCOCC1` gave Pf growth 48h 10.4µM*, HCV inh inconclusive, AmpC inh no detg 132.0%, AmpC inh detg inconclusive, Pf growth 96h inconclusive and AMA1-RON2 inh -5.9%.
For CCOc1ccc(-n2c(SCc3ccc(C(=O)OC)o3)nc3c([nH]c4ccccc43)c2=O)cc1 the results were AmpC inh detg 7.1%.
Screening Cc1ccc(-c2nc(-c3cc4cccc(OCc5cccc(F)c5)c4oc3=O)no2)cc1 returned AmpC inh detg 15.6%.
For COc1cnc(-c2ccccn2)nc1Sc1ccc(C)cc1 the results were Pf growth 48h 11.7µM*, HCV inh inconclusive, AmpC inh no detg 46.2%, AmpC inh detg 8.4%, Pf growth 96h inconclusive and AMA1-RON2 inh 5.0%.
`COc1cc2c(cc1NC(=S)Nc1cccc(C(F)(F)F)c1)oc1ccccc12` gave Pf growth 48h inconclusive, HCV inh 10µM*, AmpC inh no detg -53.9%, AmpC inh detg 3.9% and AMA1-RON2 inh 17.8%.
Screening CCn1cc(C(=O)Nc2ncccc2O)c(=O)c2cc(F)c(N3CCN(C(=O)c4ccco4)CC3)cc21 returned Pf growth 48h inconclusive, HCV inh -26.4%, AmpC inh no detg 38.4%, AmpC inh detg -14.7%, Pf growth 96h 4.65µM* and AMA1-RON2 inh 23.9%.
CC(C)CC(c1nnnn1Cc1cccs1)N1CCN(c2nc3ccccc3s2)CC1 (stereo unspecified) was read as Pf growth 48h 11.7µM*, HCV inh 0.6%, AmpC inh no detg -23.7%, AmpC inh detg 7.8%, Pf growth 96h 0.8% and AMA1-RON2 inh -14.4%.
`CC(C)(C)NC(=S)NC(=O)C12CC3CCC(CC(C3)C1)C2` gave Pf growth 48h 10.4µM*, HCV inh -7.0%, AmpC inh no detg -22.5%, AmpC inh detg -7.9%, Pf growth 96h 0.0% and AMA1-RON2 inh -3.1%.
For COc1ccc(NC(=O)C2CCCNC2=O)cc1 (stereo unspecified) the results were Pf growth 48h 23.7%, HCV inh 16.2%, AmpC inh no detg -8.0%, AmpC inh detg -8.6%, Pf growth 96h 6.57µM* and AMA1-RON2 inh 3.3%.
`COc1ccc(CCNc2cc(C)nc3c(-c4ccccc4)cnn23)cc1OC` gave Pf growth 48h -23.8%, HCV inh inconclusive, AmpC inh no detg 130.7%, AmpC inh detg -3.9%, Pf growth 96h -4.7% and AMA1-RON2 inh 14.6%.
`O=C1CCCC2=C1Sc1ccc(Cl)cc1N2` gave Pf growth 48h 0.0%, HCV inh 11.2µM*, AmpC inh no detg -27.0%, AmpC inh detg 0.0%, Pf growth 96h -17.6% and AMA1-RON2 inh -5.1%.
Screening Cc1cn2c(=O)cc(COC(=O)c3ccc(NC(=O)COc4ccc(C)c(C)c4)cc3)nc2s1 returned AmpC inh detg 10.3%.

Assay outcomes (PubChem BioAssay)
